Measurements reported in PubChem BioAssay (NCATS).
Active and inactive are the calls of the source. Calls come from the whole dose curve; as a rule, active = well fitted activation curve with a large enough effect; inconclusive = small, poorly fitted or top-dose-only effect; inactive = flat fitted curve, though single readings scatter.

Assay: Cellular Toxicity (caspase-3) N2a (AID 665);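 note: compound exposure lasted 16 h at 37 °C before readout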
Conditions: N2a cells, luminescence; Potency: caspase-3 activation; series mostly up to 92.2 µM; caspase-3 activation: at the top concentration
Text: NIH Chemical Genomics Center [NCGC]
NIH Molecular Libraries Screening Centers Network [MLSCN]
National Institutes of Environmental Health Sciences [NIEHS]
National Toxicology Program [NTP]
We have developed a 1536-well cell-based assay for quantitative high throughput screening (qHTS) against a number of cell lines to determine in vitro caspase 3/7 activity of small molecules. This particular assay uses the N2a cell line which is derived from mouse neuroblastoma.
NCGC Assay Protocol Summary:
The Caspase-Glo 3/7 assay (Promega) is a homogeneous method to measure caspase-3 and caspase-7 activities in cultured cells. The quantitation of caspase 3/7 activity is based on the cleavage of a peptide-aminoluciferin substrate. After caspase cleaves the substrate the free aminoluciferin is liberated and serves as the substrate of luciferase, which generates the light. The luminescent signal is proportional to the amount of caspase 3/7 activity present.
Using the Caspase-Glo 3/7 assay, the amount of caspase 3/7 activity was measured in the N2a cells with complete culture medium following compound treatment for 16 hours. The assay was performed in opaque white 1536-well plates. In the screen, staurosporine and doxorubicin were used as positive controls. Library compounds were measured for their ability to cause the activation of caspase 3/7 in the cell line, as reflected by an increase in luminescence signal, in a concentration-dependent manner. Data were normalized to the controls for basal activity (DMSO only) and 100% stimulation (10 uM staurosporine). AC50 values were determined from concentration-response data modeled with the standard Hill equation.
qHTS protocol for caspase 3/7 assay in mouse N2a cell line
[Step] [Parameter] [Value] [Description]
1. Reagent; 5 uL; 1500 mouse N2a cells/well
2. Time; 5 hr; 37 °C incubation
4. Controls; 23 nL; doxorubicin 7 pM to 100 uM & staurosporine 1.4 pM to 20 uM
5. Time; 16 hr; 37 °C incubation
6. Reagent; 5 uL; Caspase-Glo 3/7 reagent
7. Time; 1 hr; Room Temperature
8. Detection; Luminescence; Viewlux plate reader
Keywords: caspase 3/7, apoptosis, mouse N2a cell line, luminescence, NTPHTS, NTPHTS_NCGC, NIEHS, EPA, DSSTox, MLSMR, MLSCN, NIH Roadmap, qHTS, NCGC
Potency is the fitted concentration of half-maximal effect.

| SMILES | caspase-3 activation | Potency |
| --- | --- | --- |
| O=C1CN(/N=C/c2ccc([N+](=O)[O-])o2)C(=O)N1 | 3.43% (inactive) |  |
| CN(C)CCC(c1ccc(Cl)cc1)c1ccccn1 (stereo not drawn) | 0.792% (inactive) |  |
| CN1CCC[C@H]1c1cccnc1 | -1.5% (inactive) |  |
| S=c1[nH]c2ccccc2s1 | -1.68% (inactive) |  |
| Nc1ccc(O)c(C(=O)O)c1 | -11.3% (inactive) |  |
| O=C(O)/C=C\C(=O)O | 0.911% (inactive) |  |
| Nc1nc2ccc([N+](=O)[O-])cc2s1 | -13.3% (inactive) |  |
| CN(C)c1ccc(C(=C2C=CC(=[N+](C)C)C=C2)c2ccccc2)cc1 |  | 79.4 nM (active) |
| CC(C)NCC(O)COc1cccc2ccccc12 (stereo not drawn) | -1.9% (inactive) |  |
| NCCO | -5.76% (inactive) |  |
| COc1cc(CNC(=O)CCCC/C=C/C(C)C)ccc1O | -6.73% (inactive) |  |
| Nc1ccc(O)c([N+](=O)[O-])c1 | 8.82% (inactive) |  |
| CN(C)c1ccc(N=NS(=O)(=O)O)cc1 | -1.36% (inactive) |  |
| C#C[C@]1(O)CC[C@H]2[C@@H]3CCc4cc(O)ccc4[C@H]3CC[C@@]21C | 1.6% (inactive) |  |
| CCCCCCCCCCCCCCCCCC(=O)O | -0.788% (inactive) |  |
| Oc1ccccc1O | 8.48% (inactive) |  |
| c1cnc2c(c1)ccc1cccnc12 | -1.16% (inactive) |  |
| CC1(C)S[C@@H]2[C@H](NC(=O)[C@H](N)c3ccccc3)C(=O)N2[C@H]1C(=O)O | -2.71% (inactive) |  |
| O=C(O)c1cc(O)c(O)c(O)c1 | -12.8% (inactive) |  |
| Nc1ccc([N+](=O)[O-])cc1O | -1.91% (inactive) |  |
| O=c1cc(-c2ccccc2)oc2ccccc12 | -10.2% (inactive) |  |
| CCCOC(=O)c1ccc(O)cc1 |  | inactive |
| c1ccc2sc(SSc3nc4ccccc4s3)nc2c1 | 0.995% (inactive) |  |
